Drawing on PubChem BioAssay (NCI), this text covers growth for 14 compounds.

This is part of a sample that, as a whole, favours compounds with a hit. Of some 83,000 tested, about 20% had one in any assay.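 The test compound was applied at a single concentration to cells in 96-well plates for 48 hours, and percent growth was recorded.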 Values without a mark were called inactive. Activity calls are given as the source filed them. Rule for the calls: active = growth percent below 10; inactive = the rest.

Some test systems named below: SR leukemia; RPMI-8226 leukemia; OVCAR-8 ovarian; OVCAR-5 ovarian; OVCAR-4 ovarian; SK-OV-3 ovarian; IGROV1 ovarian; OVCAR-3 ovarian; HS 578T breast; NCI/ADR-RES ovarian.
Holding throughout (test): NCI-60 one-dose screen, 48 h (100 = growth as untreated, 0 = no growth, -100 = all killed)
Common to all, as to settings: 10 µM unless noted

In the case of `COc1cc(OC)c(/C=C/C(=O)c2ccc(Nc3ncnc4ccccc34)cc2)c(OC)c1`, the growth with SR leukemia was 1.91% (active); in the experiment on RPMI-8226 leukemia, 12.2%; in the experiment on OVCAR-8 ovarian it was -44% (active); in the experiment with OVCAR-5 ovarian, 8.12% (active); in the experiment with OVCAR-4 ovarian it was 6.46% (active); in the experiment on SK-OV-3 ovarian, -42.4% (active). Also, the growth with IGROV1 ovarian is 19.3%; with OVCAR-3 ovarian it was -67.8% (active); in the experiment with HS 578T breast, -13.2% (active); with NCI/ADR-RES ovarian, -17.2% (active).

Turning to `COc1ccc(C2=C(c3ccccc3)c3ccc(OC(C)=O)cc3OC2(C)C)cc1`, the growth with SR leukemia was 41.2%; in the experiment on RPMI-8226 leukemia, 32%; in the experiment on OVCAR-8 ovarian, 125%; with OVCAR-5 ovarian, 85.3%; in the experiment on OVCAR-4 ovarian, 88.2%; with SK-OV-3 ovarian, 116%. Besides, the growth in the experiment on IGROV1 ovarian is 96.7%; in the experiment with OVCAR-3 ovarian, 85.1%; in the experiment on HS 578T breast, 104%; in the experiment on NCI/ADR-RES ovarian, 77.2%.

As for `Cc1ccccc1C(c1ccccc1)c1ccccc1C`, the growth is 104% in the experiment on SR leukemia; 89.5% with RPMI-8226 leukemia; 89.8% in the experiment with OVCAR-8 ovarian; 85% in the experiment with OVCAR-5 ovarian; 108% with OVCAR-4 ovarian; 75.1% in the experiment on SK-OV-3 ovarian. The growth in the experiment with IGROV1 ovarian is 92.2%; in the experiment with OVCAR-3 ovarian it was 104%; in the experiment with HS 578T breast, 106%; with NCI/ADR-RES ovarian it was 104%.

In the case of `Clc1ccc2c(c1)c(-c1ccccc1)nc1nncn12`, the growth with SR leukemia is 83.8%; in the experiment with RPMI-8226 leukemia it was 103%; in the experiment on OVCAR-8 ovarian, 106%; with OVCAR-5 ovarian it was 115%; in the experiment with OVCAR-4 ovarian it was 121%; in the experiment on SK-OV-3 ovarian it was 107%. Moreover, the growth with IGROV1 ovarian is 109%; in the experiment on OVCAR-3 ovarian, 110%; in the experiment on HS 578T breast it was 106%; with NCI/ADR-RES ovarian, 101%.

With `COc1ccc(NC(=O)c2sc3nc(C)c(C(=O)c4ccc(OC)cc4)cc3c2N)cc1`, the growth in the experiment with SR leukemia was 7.62% (active); in the experiment on RPMI-8226 leukemia, 41.3%; in the experiment on OVCAR-8 ovarian, 62.1%; with OVCAR-5 ovarian it was 72.6%; with OVCAR-4 ovarian, 61.7%; with SK-OV-3 ovarian, 42.7%. The figures for the growth with OVCAR-3 ovarian, in the experiment with HS 578T breast and with NCI/ADR-RES ovarian were 25%, 40.4% and 48.9%, respectively.

Regarding `O=C(CCN1CCCC1)Nc1ccc2c(Nc3ccccc3)c3ccccc3nc2c1`, the growth in the experiment with SR leukemia was -14.9% (active); with RPMI-8226 leukemia, -27.3% (active); in the experiment with OVCAR-8 ovarian, 7.5% (active); with OVCAR-5 ovarian it was 20%; in the experiment with OVCAR-4 ovarian, -4.97% (active); in the experiment on SK-OV-3 ovarian, 23.8%. For the same compound, the growth in the experiment with IGROV1 ovarian is 13.5%; with OVCAR-3 ovarian, -25% (active); in the experiment on HS 578T breast, 32.2%; with NCI/ADR-RES ovarian, 47.1%.

For the compound `Cc1cc(C)c(C=O)c(C)c1`, the growth in the experiment with SR leukemia was 105%; in the experiment on RPMI-8226 leukemia, 89.8%; in the experiment with OVCAR-8 ovarian, 94.2%; with OVCAR-5 ovarian, 98.5%; with OVCAR-4 ovarian it was 108%; in the experiment on SK-OV-3 ovarian, 74.7%. Besides, the growth in the experiment with OVCAR-3 ovarian is 107%; with HS 578T breast it was 104%; in the experiment with NCI/ADR-RES ovarian it was 107%.

For the compound `COc1ccc(C2=NN(C(C)=O)C(c3cn(Cc4ccc(Cl)cc4)c4ccccc34)C2)cc1` (stereo unspecified), the growth with SR leukemia is 66.2%; with RPMI-8226 leukemia it was 50%; in the experiment on OVCAR-8 ovarian, 78.3%; in the experiment with OVCAR-5 ovarian, 79.6%; in the experiment with OVCAR-4 ovarian, 70.1%; in the experiment with SK-OV-3 ovarian, 90.1%. The growth was 77.5% with IGROV1 ovarian, 78.1% with OVCAR-3 ovarian, 75.9% in the experiment with HS 578T breast and 75% in the experiment with NCI/ADR-RES ovarian.

On to `O=C(O)CCCCCCCCCCCCCCC(=O)O`, for which the growth was 101% in the experiment on SR leukemia; 93.8% in the experiment on RPMI-8226 leukemia; 97.2% in the experiment on OVCAR-8 ovarian; 109% with OVCAR-5 ovarian; 120% in the experiment on OVCAR-4 ovarian; 102% with SK-OV-3 ovarian. The growth in the experiment on IGROV1 ovarian was 100%; in the experiment on OVCAR-3 ovarian, 101%; in the experiment with NCI/ADR-RES ovarian it was 103%.

For `CC1(C)[C@H](O)CC[C@]2(C)[C@@H]1CC[C@@]13C[C@@H](CC[C@H]12)[C@@](O)(CO)C3`, the growth in the experiment on SR leukemia is 103%; in the experiment with RPMI-8226 leukemia it was 108%; in the experiment on OVCAR-8 ovarian, 110%; in the experiment on OVCAR-5 ovarian it was 106%; in the experiment on OVCAR-4 ovarian, 117%; in the experiment on SK-OV-3 ovarian it was 109%. For the same compound, the growth is 113% in the experiment with IGROV1 ovarian, 112% in the experiment with OVCAR-3 ovarian, 97.9% in the experiment with HS 578T breast and 106% in the experiment on NCI/ADR-RES ovarian.

In the case of `CCc1nc(C)cn1C(=O)OCc1nc2nc(Cl)nc(N3CCOCC3)c2[nH]1`, the growth is -16.1% (active) in the experiment with SR leukemia; -33.1% (active) in the experiment with RPMI-8226 leukemia; -13.7% (active) in the experiment on OVCAR-8 ovarian; -48.9% (active) in the experiment on OVCAR-5 ovarian; -33.9% (active) with OVCAR-4 ovarian; 70% in the experiment with SK-OV-3 ovarian. Besides, the values for the growth with OVCAR-3 ovarian, with HS 578T breast and with NCI/ADR-RES ovarian were -80.9% (active), -6.6% (active) and 2.83% (active), respectively.

`CCc1c(Nc2ccc(C)cc2)nc(N)[nH]c1=O`: the growth in the experiment with SR leukemia is 87.9%; in the experiment on RPMI-8226 leukemia it was 103%; in the experiment with OVCAR-8 ovarian it was 102%; in the experiment on OVCAR-5 ovarian, 101%; in the experiment with OVCAR-4 ovarian, 108%; with SK-OV-3 ovarian, 114%. For the same compound, the growth was 102% in the experiment on IGROV1 ovarian, 119% in the experiment on OVCAR-3 ovarian, 111% in the experiment with HS 578T breast and 106% in the experiment with NCI/ADR-RES ovarian.

As for `COc1ccc(C(O)c2cc3c(N)c(C(=O)Nc4cccc(OC)c4)sc3nc2C)cc1` (stereo unspecified), the growth in the experiment with SR leukemia was 2.51% (active); in the experiment with RPMI-8226 leukemia it was 6.06% (active); with OVCAR-8 ovarian, 5.76% (active); in the experiment with OVCAR-5 ovarian, 23%; in the experiment on OVCAR-4 ovarian, 36.5%; in the experiment with SK-OV-3 ovarian, 19.5%. For the same compound, the growth in the experiment on IGROV1 ovarian is 15.4%; with OVCAR-3 ovarian, 0.638% (active); with HS 578T breast it was 23.7%; in the experiment on NCI/ADR-RES ovarian, 13.7%.

`COc1cc(/C=C/C(=O)c2ccc(Nc3ncnc4ccccc34)cc2)cc(OC)c1`: the growth was 0.253% (active) with SR leukemia; 2.26% (active) with RPMI-8226 leukemia; 57.5% in the experiment on OVCAR-8 ovarian; 101% in the experiment with OVCAR-5 ovarian; 79.8% with OVCAR-4 ovarian; 128% with SK-OV-3 ovarian. The growth in the experiment with IGROV1 ovarian was 60.2%; in the experiment with OVCAR-3 ovarian, 36.4%; in the experiment with HS 578T breast it was 82.4%; in the experiment on NCI/ADR-RES ovarian, 73.6%.
